Assay results from PubChem BioAssay AID1259245 (Vanderbilt High Throughput Screening Facility, 2017).
Values joined by “and” are separate entries in the source; they are usually repeats but may differ in a detail not shown here. Identical values can stand only once. About 1,400 (3.5%) of roughly 40,000 compounds were called active.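 Rule for the calls: active = any of four per-well response measures lying three or more SD from its plate-wide compound average, in either direction; inactive = the rest, inconclusive results apart.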 The full list was thinned out, with actives kept by preference.

molecular target: Voltage-dependent calcium channel gamma-2 subunit (Mus musculus) + Glutamate receptor 2 (Rattus norvegicus) (UniProt O88602+P19491); test: AMPAR-TARP gamma-2 complex positive or negative modulation – cell-based, membrane potential dye, primary screen (AID 1259245); conditions: HEK293 GluA2+stargazin, membrane potential dye (FDSS), glutamate EC50, at 30 µM, hits were called plate by plate, in both directions; compound max-min signal: compound-alone response (agonism); glutamate slope, % of max: measured here: glutamate response slope, % max
Sequence (O88602 whole entry, looked up): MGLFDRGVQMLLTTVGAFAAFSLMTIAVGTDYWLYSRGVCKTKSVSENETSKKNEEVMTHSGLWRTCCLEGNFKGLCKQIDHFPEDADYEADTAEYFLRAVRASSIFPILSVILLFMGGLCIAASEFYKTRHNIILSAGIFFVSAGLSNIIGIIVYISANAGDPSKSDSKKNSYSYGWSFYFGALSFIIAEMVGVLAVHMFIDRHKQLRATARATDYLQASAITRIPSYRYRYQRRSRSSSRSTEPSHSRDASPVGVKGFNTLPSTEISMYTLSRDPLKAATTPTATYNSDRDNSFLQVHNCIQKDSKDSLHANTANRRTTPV
Sequence (P19491 whole entry, looked up): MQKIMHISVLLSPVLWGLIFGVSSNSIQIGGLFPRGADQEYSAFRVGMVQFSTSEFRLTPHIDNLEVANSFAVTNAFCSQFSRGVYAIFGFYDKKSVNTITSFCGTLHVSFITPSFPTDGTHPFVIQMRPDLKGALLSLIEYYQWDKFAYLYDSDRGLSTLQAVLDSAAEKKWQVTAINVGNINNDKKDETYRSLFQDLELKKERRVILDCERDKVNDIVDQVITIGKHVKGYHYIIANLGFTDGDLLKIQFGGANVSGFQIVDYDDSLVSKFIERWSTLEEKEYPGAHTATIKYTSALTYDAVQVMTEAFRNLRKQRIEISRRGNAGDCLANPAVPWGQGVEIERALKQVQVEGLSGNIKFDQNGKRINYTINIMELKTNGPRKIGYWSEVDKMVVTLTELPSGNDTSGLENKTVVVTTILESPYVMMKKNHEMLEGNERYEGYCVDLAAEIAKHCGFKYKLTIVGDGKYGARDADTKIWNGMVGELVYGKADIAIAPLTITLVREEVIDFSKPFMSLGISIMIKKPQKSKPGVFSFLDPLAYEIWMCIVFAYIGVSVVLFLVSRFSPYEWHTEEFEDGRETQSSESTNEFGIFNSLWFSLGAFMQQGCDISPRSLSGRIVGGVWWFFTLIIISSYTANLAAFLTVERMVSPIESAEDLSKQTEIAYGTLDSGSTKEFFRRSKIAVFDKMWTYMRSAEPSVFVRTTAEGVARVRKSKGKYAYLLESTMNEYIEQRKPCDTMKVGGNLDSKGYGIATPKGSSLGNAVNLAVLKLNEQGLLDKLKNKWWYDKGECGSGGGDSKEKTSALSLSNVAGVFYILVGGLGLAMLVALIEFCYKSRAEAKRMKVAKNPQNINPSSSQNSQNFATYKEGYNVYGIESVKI

Structure (SMILES)	compound max-min signal	glutamate response, % of max	glutamate slope, % of max
COc1ccc(-n2nnnc2SC(C)C(=O)Nc2ccccc2Cl)cc1 (stereo unspecified)	0.0851	29.7% (inactive)	55.7%
Cc1nc(-c2cccs2)c(CCC(=O)NCc2ccc3c(c2)OCO3)s1	0.114	10.6% (active)	25.8%
O=c1ccc2cc(S(=O)(=O)Nc3cc(Cl)ccc3O)ccc2o1	0.209	16.4% (active)	35.5%
CCOc1ccc(-c2cc(=O)n(CCCC(=O)Nc3cc(C)ns3)cn2)cc1	0.074	-0.752% (active)	5.34%
COc1ccc(SCCC(=O)N2CCN(c3nc4ccc(F)cc4s3)CC2)cc1	0.0995	50.5% (inactive)	60.6%
CSc1cccc(NC(=O)Cn2c(=O)n(C3CC3)c(=O)c3nscc32)c1	0.107	26.5% (inactive)	50.3%
Cc1cc(C(=O)O)c2cccc(Cl)c2n1	0.0395 and 0.0789	80.9% (inactive) and 28.3% (inactive)	99.3% and 46.1%
CCS(=O)(=O)N1CCCc2cc(NS(=O)(=O)c3cc(C)c(OC)c(C)c3)ccc21	0.0675	32.7% (active)	46.4%
Cc1ccc([N+](=O)[O-])cc1NC(=O)C(=O)NCC(c1cccs1)N(C)C (stereo unspecified)	0.155	57.6% (inactive)	83.7%
COc1ccc(N(Cc2cccc(C)c2)S(=O)(=O)c2ccc3nnc(C)n3c2)cc1	0.0921	39% (inactive)	70.3%
O=C(NCc1ccc2c(c1)OCO2)c1ccc(=O)[nH]n1	0.05	25.6% (inactive)	54.3%
CC(=O)NCCn1ncc2c(N3CCOCC3)ncnc21	0.0821	32.3% (inactive)	59.3%
COc1ccc(OC)c2sc(N(CCN3CCOCC3)C(=O)c3cccc(F)c3)nc12	0.177	47.1% (inactive)	60.4%
O=C(NCCNc1ccc(Nc2ccncc2)nn1)c1cccc2ccccc12	0.274	30.8% (inactive)	57.7%
O=C(CSc1cc(N2CCN(c3ccccc3F)CC2)ncn1)c1cccs1	0.0768	53.6% (inactive)	73.7%
Cc1nn(CCNC(=O)c2cccc([N+](=O)[O-])c2)c(C)c1Cl	0.133	50.5% (inactive)	65.4%
CCCCN1CC(c2nc3ccccc3n2CCOc2ccc(C)cc2)CC1=O (stereo unspecified)	0.135	45.7% (inactive)	78.7%
Cc1[nH]c(=O)[nH]c(=O)c1CC(=O)N1CCN(S(C)(=O)=O)CC1	0.153	46.3% (inactive)	86.1%
O=C(Nc1cc(-c2ccco2)nn1-c1nc(-c2ccccc2)cc(=O)[nH]1)c1ccco1	0.115	35.5% (inactive)	53.1%
CCCOC(=O)CC1C(=O)NCCN1C(=S)NC(=O)c1cccc(Cl)c1 (stereo unspecified)	0.102	20% (inactive)	39.3%
Cc1cc(C)c2c(n1)nn1c(NCC(C)C)cc(C)nc21	0.313	35.7% (active)	52.5%

Structure (SMILES)	compound max-min signal	glutamate response, % of max	glutamate slope, % of max
COc1ccccc1OCC(=O)Nc1cc(C(=O)N2CCOCC2)cn(C)c1=O	0.134	36.2% (inactive)	63%
Cc1ccccc1NC(=O)NC1(c2nc(-c3ccsc3)no2)CCCCC1	0.081	34.5% (inactive)	56%
Cc1nc2ccccn2c1C(=O)Nc1ccc2c(c1)CC(=O)N2C	0.213	46.6% (active)	65.1%
Cc1cc(C)cc(-n2c(SCC#N)nc3cc(C(=O)NC4CCCC4)ccc3c2=O)c1	0.127	50.2% (inactive)	72.1%
CCOc1ccc(C)cc1S(=O)(=O)Nc1cc(Cl)ccc1O	0.184	20.5% (inactive)	42.7%
CCC(C)NC(=O)/C=C/c1cc(OC)ccc1OC (stereo unspecified)	0.0444 and 0.0831	100% (inactive) and 35.1% (inactive)	112% and 48.5%
CCN1C(SCC(=O)Nc2cccc(Cl)c2)=NS(=O)(=O)c2ccccc21	0.0878	38% (inactive)	62%
CC(=O)NCCn1ncc2c(N3CCN(c4ccccc4)CC3)ncnc21	0.109	30% (inactive)	56.7%
COc1cccc2sc(N(Cc3ccco3)C(=O)CSCc3ccccc3)nc12	0.0832	31.9% (inactive)	54.9%
CCOC(=O)C(CC)Sc1ccnc2c1c(=O)n(C)c(=O)n2C (stereo unspecified)	0.0572	21.5% (inactive)	49.8%
Cc1c(-c2ccccc2)c(=O)oc2c3c(ccc12)OCN(Cc1cccnc1)C3	0.117	15.5% (inactive)	35%
COc1ccc(CCNC(=O)CCc2sc(C)nc2-c2cccs2)cc1	0.0606	19.1% (inactive)	37.1%
CC1CCN(CC(O)COc2ccc(C(=O)c3ccccc3)cc2)CC1 (stereo unspecified)	0.0506	53.3% (inactive)	82.1%
O=C(Nc1ccc(N2CCCS2(=O)=O)cc1)c1ccc([N+](=O)[O-])cc1	0.0338	28.1% (inactive)	51.8%
CCN(CC)C(=O)C(=O)c1cn(CC(=O)N2CCOCC2)c2ccccc12	0.0509	31.2% (inactive)	53.3%
Cn1cnc2cc(OC(=O)c3ccc(=O)[nH]n3)ccc21	0.276	33% (active)	52.5%
COCCNC(=O)c1ccc(Oc2c(C)oc3cc(OC)ccc3c2=O)cc1	0.0907	9.44% (inactive)	21.9%
NS(=O)(=O)c1ccc(CNC(=O)Cc2csc(Nc3cccc(Cl)c3)n2)cc1	0.171	32.8% (inactive)	56.3%
COc1ccc(SCC(=O)Nc2sc3c(c2C(N)=O)CCN(C(C)=O)C3)cc1	0.106	34.1% (inactive)	58.5%
O=C(Nc1onc2c1CCCC2)c1nc(-c2cnccn2)no1	0.128	29.1% (inactive)	62.8%
CCCCCOc1cccc(C(=O)Nc2ccc(S(=O)(=O)Nc3nnc(CC)s3)cc2)c1	0.112	38.7% (inactive)	62.1%
